# How the values were obtained:
# Test in all cases: DAPPL (digital affinity profiling via proximity ligation, sequencing); 10 mM Tris-HCl pH 7.5, 50 mM NaCl, 1 mM DTT, 4% glycerol, room temperature, 30 min; GST-TFs on glutathione beads, 16-mer random dsDNA library, 0.1% formaldehyde crosslink after washing; high values mean tight binding
# FLI1 = target: T1, FLI1 (Homo sapiens, UniProt Q01543 1-452); details: protein: recombinant; tags: N-terminal GST; dsDNA, one strand shown
# T1 sequence: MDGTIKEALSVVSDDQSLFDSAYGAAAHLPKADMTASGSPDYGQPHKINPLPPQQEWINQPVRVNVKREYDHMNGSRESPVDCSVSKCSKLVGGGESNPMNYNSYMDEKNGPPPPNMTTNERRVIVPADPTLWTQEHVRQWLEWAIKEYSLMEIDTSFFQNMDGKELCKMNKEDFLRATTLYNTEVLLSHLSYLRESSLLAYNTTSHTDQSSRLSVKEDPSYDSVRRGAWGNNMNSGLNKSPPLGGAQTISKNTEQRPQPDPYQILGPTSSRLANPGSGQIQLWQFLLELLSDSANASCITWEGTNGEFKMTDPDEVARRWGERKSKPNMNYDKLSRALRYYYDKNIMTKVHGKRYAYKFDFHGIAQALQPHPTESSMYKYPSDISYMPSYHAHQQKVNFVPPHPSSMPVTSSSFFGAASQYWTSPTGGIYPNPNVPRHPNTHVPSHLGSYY
# Method in brief: (§1)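 A tag-only sample was pooled with DNA-barcoded human transcription factors that had been expressed in yeast as GST fusions and captured on glutathione beads. The pools were incubated for 30 min at room temperature with 200 nmole of a random double-stranded 16-mer DNA library in Tris/NaCl/DTT/glycerol buffer, then washed, crosslinked with 0.1% formaldehyde, proximity-ligated (BsaI/T4 ligase, 1 h, 37 °C), PCR-amplified and sequenced on an Illumina NextSeq500. Binding signal is each hexamer's read frequency for a factor divided by its frequency for the tag-only sample.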
# ELK1 = target: T2, ELK1 (Homo sapiens, UniProt P19419 1-428); details: protein: recombinant; tags: N-terminal GST; dsDNA, one strand shown
# T2 sequence: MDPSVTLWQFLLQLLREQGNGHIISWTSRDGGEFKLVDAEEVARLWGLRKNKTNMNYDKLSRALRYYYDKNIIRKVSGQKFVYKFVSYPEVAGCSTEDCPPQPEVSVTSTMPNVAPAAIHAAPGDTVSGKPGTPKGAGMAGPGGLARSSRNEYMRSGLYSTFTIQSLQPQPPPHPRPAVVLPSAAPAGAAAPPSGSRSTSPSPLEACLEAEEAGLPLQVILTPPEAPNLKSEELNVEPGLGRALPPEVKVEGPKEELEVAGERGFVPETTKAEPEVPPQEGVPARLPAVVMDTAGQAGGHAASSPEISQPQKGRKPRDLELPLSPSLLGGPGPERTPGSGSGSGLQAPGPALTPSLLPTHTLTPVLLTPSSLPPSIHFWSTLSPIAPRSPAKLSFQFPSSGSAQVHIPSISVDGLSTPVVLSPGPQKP
# Method in brief: as §1
# GABPA = target: T3, GABPA (Homo sapiens, UniProt Q06546 1-454); details: protein: recombinant; tags: N-terminal GST; dsDNA, one strand shown
# T3 sequence: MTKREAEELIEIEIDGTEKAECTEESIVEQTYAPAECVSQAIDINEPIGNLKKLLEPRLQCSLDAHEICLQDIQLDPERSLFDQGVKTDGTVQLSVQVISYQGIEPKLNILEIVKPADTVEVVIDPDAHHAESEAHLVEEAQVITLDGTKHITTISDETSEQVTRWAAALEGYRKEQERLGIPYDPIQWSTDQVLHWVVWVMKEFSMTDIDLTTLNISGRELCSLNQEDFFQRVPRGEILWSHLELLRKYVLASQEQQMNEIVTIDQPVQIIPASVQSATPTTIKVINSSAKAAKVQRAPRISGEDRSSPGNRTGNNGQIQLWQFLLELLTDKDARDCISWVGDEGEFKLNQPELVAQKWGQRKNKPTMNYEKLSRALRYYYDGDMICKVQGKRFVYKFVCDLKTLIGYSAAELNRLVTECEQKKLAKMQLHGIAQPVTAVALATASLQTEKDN
# Method in brief: as §1
# ERG = target: T4, ERG (Homo sapiens, UniProt P11308 1-479); details: protein: recombinant; tags: N-terminal GST; dsDNA, one strand shown
# T4 sequence: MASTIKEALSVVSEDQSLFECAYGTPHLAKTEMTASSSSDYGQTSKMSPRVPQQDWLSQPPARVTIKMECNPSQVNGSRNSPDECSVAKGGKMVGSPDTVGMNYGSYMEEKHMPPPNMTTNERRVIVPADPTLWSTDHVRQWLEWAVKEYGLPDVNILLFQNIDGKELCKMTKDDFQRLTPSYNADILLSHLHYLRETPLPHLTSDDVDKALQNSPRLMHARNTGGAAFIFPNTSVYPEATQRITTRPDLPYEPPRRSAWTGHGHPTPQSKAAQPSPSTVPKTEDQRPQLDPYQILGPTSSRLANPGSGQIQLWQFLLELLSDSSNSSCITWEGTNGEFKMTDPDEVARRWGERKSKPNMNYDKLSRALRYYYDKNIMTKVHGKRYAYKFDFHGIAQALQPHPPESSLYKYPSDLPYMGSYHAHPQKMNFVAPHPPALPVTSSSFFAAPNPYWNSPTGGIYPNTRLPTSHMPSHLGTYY
# Method in brief: as §1
# ELF1 = ELF1 (Homo sapiens, UniProt P32519 1-619); details: protein: recombinant; tags: N-terminal GST; dsDNA, one strand shown
# Method in brief: as §1
# EHF = target: T5, EHF (Homo sapiens, UniProt Q9NZC4 1-300); details: protein: recombinant; tags: N-terminal GST; dsDNA, one strand shown
# T5 sequence: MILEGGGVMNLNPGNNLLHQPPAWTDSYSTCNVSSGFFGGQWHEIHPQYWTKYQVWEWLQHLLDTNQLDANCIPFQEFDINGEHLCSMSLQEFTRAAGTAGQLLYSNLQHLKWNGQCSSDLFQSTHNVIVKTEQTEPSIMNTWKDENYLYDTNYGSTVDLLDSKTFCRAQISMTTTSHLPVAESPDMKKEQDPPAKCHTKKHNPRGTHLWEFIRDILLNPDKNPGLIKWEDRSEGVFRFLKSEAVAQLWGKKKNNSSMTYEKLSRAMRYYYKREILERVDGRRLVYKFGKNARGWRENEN
# Method in brief: as §1
# SPI1 = SPI1 (Homo sapiens, UniProt P17947 1-270); details: protein: recombinant; tags: N-terminal GST; dsDNA, one strand shown
# Method in brief: as §1
# SPIB = SPIB (Homo sapiens, UniProt Q01892 1-262); details: protein: recombinant; tags: N-terminal GST; dsDNA, one strand shown
# Method in brief: as §1
# ELK3 = target: T6, ELK3 (Homo sapiens, UniProt P41970 1-407); details: protein: recombinant; tags: N-terminal GST; dsDNA, one strand shown
# T6 sequence: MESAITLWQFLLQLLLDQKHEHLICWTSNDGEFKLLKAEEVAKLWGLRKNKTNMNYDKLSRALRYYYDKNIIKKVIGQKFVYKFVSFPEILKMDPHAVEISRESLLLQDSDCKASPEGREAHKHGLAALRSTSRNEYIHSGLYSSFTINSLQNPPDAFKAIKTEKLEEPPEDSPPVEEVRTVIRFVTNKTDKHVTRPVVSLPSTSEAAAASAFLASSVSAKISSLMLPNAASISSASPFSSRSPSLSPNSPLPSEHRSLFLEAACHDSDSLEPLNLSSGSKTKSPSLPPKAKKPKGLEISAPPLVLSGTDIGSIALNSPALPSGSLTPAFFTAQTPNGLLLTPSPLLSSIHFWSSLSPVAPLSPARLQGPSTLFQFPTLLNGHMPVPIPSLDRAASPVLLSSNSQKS
# Method in brief: as §1
# FEV = target: T7, FEV (Homo sapiens, UniProt Q99581 1-238); details: protein: recombinant; tags: N-terminal GST; dsDNA, one strand shown
# T7 sequence: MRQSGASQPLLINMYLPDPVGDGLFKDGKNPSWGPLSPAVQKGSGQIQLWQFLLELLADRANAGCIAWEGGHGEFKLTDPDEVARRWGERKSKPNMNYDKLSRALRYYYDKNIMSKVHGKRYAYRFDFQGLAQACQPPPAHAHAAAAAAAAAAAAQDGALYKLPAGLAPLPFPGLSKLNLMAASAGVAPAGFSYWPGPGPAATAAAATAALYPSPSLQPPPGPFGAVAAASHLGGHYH
# Method in brief: as §1
# ETV5 = ETV5 (Homo sapiens, UniProt P41161 1-510); details: protein: recombinant; tags: N-terminal GST; dsDNA, one strand shown
# Method in brief: as §1
# HSF1 = HSF1 (Homo sapiens, UniProt Q00613 1-529); details: protein: recombinant; tags: N-terminal GST; chain copies: 3; dsDNA, one strand shown
# Method in brief: as §1
# SPIC = target: T8, SPIC (Homo sapiens, UniProt Q8N5J4 1-248); details: protein: recombinant; tags: N-terminal GST; dsDNA, one strand shown
# T8 sequence: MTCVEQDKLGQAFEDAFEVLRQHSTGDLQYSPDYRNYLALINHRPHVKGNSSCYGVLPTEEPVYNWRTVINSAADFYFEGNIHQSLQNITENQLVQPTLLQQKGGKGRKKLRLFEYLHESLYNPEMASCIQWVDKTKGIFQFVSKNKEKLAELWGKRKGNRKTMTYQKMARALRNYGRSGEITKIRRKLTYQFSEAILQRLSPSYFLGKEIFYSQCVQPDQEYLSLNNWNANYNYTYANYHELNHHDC
# Method in brief: as §1
# ELF4 = ELF4 (Homo sapiens, UniProt Q99607 1-663); details: protein: recombinant; tags: N-terminal GST; dsDNA, one strand shown
# Method in brief: as §1
# ELK4 = target: T9, ELK4 (Homo sapiens, UniProt P28324-2 1-405); details: protein: recombinant; tags: N-terminal GST; dsDNA, one strand shown
# T9 sequence: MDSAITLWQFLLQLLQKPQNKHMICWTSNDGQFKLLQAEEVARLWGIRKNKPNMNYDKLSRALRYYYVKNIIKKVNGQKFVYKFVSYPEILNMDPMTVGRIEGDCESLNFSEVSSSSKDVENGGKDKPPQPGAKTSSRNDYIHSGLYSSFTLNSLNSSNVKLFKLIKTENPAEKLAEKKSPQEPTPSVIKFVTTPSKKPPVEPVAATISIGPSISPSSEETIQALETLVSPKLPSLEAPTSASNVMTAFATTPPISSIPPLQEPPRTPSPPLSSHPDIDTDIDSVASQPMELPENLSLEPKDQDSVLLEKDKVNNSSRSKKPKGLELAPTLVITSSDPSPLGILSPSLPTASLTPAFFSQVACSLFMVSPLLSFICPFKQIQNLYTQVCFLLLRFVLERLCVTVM
# Method in brief: as §1
# ETV2 = target: T10, ETV2 (Homo sapiens, UniProt O00321 1-342); details: protein: recombinant; tags: N-terminal GST; dsDNA, one strand shown
# T10 sequence: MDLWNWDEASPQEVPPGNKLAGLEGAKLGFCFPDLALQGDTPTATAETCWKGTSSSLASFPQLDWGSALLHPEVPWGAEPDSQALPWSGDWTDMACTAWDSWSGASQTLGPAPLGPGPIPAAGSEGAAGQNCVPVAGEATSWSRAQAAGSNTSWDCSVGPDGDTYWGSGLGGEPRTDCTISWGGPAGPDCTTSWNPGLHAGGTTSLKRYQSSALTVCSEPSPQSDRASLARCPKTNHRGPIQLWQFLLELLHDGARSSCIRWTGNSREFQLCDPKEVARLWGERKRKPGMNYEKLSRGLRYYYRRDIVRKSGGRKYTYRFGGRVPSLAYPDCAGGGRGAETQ
# Method in brief: as §1
# ELF3 = target: T11, ELF3 (Homo sapiens, UniProt P78545 1-371); details: protein: recombinant; tags: N-terminal GST; dsDNA, one strand shown
# T11 sequence: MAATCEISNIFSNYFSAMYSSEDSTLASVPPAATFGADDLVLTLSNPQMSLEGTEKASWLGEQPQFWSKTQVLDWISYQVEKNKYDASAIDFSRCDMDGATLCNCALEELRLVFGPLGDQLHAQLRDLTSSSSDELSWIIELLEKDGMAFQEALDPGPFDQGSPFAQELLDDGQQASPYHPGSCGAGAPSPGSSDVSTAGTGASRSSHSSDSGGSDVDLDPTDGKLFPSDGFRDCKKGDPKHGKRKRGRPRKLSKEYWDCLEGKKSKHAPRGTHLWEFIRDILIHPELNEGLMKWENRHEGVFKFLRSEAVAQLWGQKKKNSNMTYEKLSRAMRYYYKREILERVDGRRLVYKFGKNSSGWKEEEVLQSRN
# Method in brief: as §1
# CRX = CRX (Homo sapiens, UniProt O43186 1-299); details: protein: recombinant; tags: N-terminal GST; dsDNA, one strand shown
# Method in brief: as §1
# ETV1 = ETV1 (Homo sapiens, UniProt P50549 1-477); details: protein: recombinant; tags: N-terminal GST; dsDNA, one strand shown
# Method in brief: as §1
# Sequence of ETV5 (P41161 whole entry): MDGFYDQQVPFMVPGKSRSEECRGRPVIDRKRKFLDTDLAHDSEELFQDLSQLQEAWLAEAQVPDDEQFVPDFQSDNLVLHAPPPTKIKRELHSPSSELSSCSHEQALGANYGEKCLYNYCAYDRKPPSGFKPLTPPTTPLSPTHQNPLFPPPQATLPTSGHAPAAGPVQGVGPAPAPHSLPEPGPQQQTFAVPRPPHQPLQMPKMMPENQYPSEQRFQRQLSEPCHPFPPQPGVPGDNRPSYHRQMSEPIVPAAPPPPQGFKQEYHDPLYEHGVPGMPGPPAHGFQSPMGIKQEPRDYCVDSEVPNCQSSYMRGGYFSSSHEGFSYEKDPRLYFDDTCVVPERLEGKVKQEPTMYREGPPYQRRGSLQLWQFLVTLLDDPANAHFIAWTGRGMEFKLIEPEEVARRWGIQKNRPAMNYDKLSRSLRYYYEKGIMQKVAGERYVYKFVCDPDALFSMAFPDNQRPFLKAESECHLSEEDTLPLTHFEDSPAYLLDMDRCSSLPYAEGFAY
# Sequence of ELF1 (P32519 whole entry): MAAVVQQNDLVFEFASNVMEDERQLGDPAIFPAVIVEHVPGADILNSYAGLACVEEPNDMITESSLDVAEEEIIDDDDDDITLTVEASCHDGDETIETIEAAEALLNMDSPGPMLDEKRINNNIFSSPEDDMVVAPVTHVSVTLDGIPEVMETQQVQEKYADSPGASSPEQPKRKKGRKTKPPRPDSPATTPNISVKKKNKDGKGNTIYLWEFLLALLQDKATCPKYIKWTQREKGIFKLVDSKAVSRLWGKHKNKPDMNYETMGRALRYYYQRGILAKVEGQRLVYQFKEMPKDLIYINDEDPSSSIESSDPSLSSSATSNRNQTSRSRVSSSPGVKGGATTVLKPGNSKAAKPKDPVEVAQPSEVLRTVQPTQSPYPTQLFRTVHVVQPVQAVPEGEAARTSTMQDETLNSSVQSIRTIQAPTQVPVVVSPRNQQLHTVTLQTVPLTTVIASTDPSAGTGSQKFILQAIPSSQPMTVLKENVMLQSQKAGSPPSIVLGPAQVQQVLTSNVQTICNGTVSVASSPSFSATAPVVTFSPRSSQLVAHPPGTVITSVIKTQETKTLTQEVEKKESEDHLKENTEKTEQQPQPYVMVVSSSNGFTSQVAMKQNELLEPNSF
# Sequence of ETV1 (P50549 whole entry): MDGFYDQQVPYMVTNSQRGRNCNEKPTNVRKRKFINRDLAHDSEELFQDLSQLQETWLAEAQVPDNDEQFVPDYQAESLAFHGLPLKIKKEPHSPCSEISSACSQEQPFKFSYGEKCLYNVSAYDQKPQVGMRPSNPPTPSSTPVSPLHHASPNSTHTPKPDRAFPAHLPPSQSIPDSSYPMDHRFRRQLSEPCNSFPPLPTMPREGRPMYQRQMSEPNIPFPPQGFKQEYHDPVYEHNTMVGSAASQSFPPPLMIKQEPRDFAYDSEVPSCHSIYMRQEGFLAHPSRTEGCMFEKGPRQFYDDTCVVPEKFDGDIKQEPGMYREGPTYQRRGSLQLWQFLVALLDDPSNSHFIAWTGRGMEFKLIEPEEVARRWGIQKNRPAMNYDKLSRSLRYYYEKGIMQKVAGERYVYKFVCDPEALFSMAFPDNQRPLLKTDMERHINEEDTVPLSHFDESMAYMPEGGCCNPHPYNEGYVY
# Sequence of SPIB (Q01892 whole entry): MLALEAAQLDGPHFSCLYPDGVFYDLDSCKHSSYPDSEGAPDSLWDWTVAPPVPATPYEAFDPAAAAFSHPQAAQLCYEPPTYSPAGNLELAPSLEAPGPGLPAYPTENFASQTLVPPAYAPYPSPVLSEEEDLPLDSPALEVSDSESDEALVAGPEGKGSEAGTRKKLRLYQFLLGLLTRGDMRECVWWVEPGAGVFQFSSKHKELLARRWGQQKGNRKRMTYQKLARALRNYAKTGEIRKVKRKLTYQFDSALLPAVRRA
# Sequence of HSF1 (Q00613 whole entry): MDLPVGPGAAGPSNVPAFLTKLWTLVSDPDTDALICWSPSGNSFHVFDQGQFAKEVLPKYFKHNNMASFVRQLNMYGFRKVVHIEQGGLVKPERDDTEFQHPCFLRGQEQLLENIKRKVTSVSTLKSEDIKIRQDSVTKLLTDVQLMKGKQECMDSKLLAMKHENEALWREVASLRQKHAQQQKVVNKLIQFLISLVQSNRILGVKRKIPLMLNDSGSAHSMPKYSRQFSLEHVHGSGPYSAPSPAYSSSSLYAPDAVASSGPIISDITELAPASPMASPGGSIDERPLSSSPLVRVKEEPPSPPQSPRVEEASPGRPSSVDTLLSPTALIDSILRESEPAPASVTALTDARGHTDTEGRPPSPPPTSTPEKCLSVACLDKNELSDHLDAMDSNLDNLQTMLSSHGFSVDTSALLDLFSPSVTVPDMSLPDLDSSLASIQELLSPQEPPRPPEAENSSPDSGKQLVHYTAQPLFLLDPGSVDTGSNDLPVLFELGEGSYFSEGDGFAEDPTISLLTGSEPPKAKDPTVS
# Sequence of ELF4 (Q99607 whole entry): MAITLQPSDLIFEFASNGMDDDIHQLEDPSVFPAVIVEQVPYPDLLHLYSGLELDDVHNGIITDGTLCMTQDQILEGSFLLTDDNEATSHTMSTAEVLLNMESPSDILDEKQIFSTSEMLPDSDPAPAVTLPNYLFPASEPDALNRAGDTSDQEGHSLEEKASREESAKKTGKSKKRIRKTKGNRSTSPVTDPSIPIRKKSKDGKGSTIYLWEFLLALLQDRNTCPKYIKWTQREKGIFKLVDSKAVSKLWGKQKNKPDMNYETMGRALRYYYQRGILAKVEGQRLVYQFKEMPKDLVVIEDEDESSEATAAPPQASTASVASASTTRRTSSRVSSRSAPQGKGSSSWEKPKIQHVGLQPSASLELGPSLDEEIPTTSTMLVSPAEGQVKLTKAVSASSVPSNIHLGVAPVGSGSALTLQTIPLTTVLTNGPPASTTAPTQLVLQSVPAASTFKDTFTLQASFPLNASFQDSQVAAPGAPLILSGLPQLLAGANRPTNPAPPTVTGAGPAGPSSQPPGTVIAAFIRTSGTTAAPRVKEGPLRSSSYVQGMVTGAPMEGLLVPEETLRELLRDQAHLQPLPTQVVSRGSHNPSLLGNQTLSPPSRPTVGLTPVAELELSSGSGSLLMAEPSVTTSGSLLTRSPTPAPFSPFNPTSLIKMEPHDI
# Sequence of CRX (O43186 whole entry): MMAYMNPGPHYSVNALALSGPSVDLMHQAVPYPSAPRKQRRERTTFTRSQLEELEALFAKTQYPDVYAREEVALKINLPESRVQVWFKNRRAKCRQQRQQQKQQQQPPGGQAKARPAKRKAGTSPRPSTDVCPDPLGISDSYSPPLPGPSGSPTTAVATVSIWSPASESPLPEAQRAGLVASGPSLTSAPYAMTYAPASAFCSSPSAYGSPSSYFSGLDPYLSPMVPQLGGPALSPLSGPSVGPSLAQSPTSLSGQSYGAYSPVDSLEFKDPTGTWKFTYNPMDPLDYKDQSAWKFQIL
sequence,measurement,setting,value
TCACAA,binding signal,FLI1,"1.18 fold enrichment (6-mer frequency, TF over GST control)"
same,binding signal,ELK1,"1.14 fold enrichment (6-mer frequency, TF over GST control)"
same,binding signal,GABPA,"1.21 fold enrichment (6-mer frequency, TF over GST control)"
same,binding signal,ERG,"1.11 fold enrichment (6-mer frequency, TF over GST control)"
same,binding signal,ELF1,"1.23 fold enrichment (6-mer frequency, TF over GST control)"
same,binding signal,EHF,"1.11 fold enrichment (6-mer frequency, TF over GST control)"
same,binding signal,SPI1,"1.06 fold enrichment (6-mer frequency, TF over GST control)"
same,binding signal,SPIB,"1.13 fold enrichment (6-mer frequency, TF over GST control)"
same,binding signal,ELK3,"1.17 fold enrichment (6-mer frequency, TF over GST control)"
same,binding signal,FEV,"1.14 fold enrichment (6-mer frequency, TF over GST control)"
same,binding signal,ETV5,"1.12 fold enrichment (6-mer frequency, TF over GST control)"
same,binding signal,HSF1,"1.03 fold enrichment (6-mer frequency, TF over GST control)"
same,binding signal,SPIC,"1.18 fold enrichment (6-mer frequency, TF over GST control)"
same,binding signal,ELF4,"1.12 fold enrichment (6-mer frequency, TF over GST control)"
same,binding signal,ELK4,"1.21 fold enrichment (6-mer frequency, TF over GST control)"
same,binding signal,ETV2,"1.16 fold enrichment (6-mer frequency, TF over GST control)"
same,binding signal,ELF3,"1.15 fold enrichment (6-mer frequency, TF over GST control)"
same,binding signal,CRX,"1.09 fold enrichment (6-mer frequency, TF over GST control)"
same,binding signal,ETV1,"1.13 fold enrichment (6-mer frequency, TF over GST control)"

# Source: publication PMC7862700, “An all-to-all approach to the identification of sequence-specific readers for epigenetic DNA modifications on cytosine”
